Data as given in publication PMC4336329 (PLoS ONE, 2015).
Screen size: about 310,000 compounds; about 14,000 (4.5%) showed an effect of 50% or more. The effect is printed as a negative number. The sample as a whole holds a higher share of strong results than the screen did.

Each compound was assayed against human ether-à-go-go-related gene (hERG) potassium channel (human, UniProt Q12809) (assay: primary screen, population patch clamp on CHO cells stably expressing hERG; higher = less effect of the substance).
Sequence of human ether-à-go-go-related gene (hERG) potassium channel (Q12809 whole entry, looked up): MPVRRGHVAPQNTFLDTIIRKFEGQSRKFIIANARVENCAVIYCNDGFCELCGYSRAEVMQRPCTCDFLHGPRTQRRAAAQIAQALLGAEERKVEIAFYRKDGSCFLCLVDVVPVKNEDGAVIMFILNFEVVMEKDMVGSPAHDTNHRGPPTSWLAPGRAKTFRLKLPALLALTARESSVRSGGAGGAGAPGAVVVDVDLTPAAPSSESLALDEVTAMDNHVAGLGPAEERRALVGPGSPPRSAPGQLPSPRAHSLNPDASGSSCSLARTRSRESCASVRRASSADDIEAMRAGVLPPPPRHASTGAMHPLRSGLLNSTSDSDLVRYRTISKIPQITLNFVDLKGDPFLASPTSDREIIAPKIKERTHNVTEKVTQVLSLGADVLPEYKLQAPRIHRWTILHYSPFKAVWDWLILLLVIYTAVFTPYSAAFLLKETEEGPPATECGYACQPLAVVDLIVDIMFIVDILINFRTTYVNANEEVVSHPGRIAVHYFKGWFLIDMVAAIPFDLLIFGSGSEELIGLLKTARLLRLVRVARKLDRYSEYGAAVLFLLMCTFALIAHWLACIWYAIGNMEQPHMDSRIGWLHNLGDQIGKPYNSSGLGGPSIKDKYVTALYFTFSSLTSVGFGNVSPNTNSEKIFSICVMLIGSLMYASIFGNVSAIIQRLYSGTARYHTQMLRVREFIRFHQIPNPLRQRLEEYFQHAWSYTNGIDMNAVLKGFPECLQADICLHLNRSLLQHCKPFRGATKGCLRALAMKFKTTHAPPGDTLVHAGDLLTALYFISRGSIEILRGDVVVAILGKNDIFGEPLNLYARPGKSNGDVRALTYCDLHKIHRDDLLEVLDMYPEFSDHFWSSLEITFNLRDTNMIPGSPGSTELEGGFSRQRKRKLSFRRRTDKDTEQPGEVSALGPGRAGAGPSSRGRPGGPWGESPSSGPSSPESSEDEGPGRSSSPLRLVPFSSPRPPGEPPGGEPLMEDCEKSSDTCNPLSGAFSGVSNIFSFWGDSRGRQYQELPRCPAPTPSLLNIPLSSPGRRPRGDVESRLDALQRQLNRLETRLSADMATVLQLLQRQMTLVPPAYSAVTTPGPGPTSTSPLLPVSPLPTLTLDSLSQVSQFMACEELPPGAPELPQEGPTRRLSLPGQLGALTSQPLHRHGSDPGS
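Note: peak tail current of the secondary pulse compared with the same well before compound.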

Question: COc1ccc(CCN(C)C(=O)c2cc(-c3ccc(C)cc3)nc3ccccc23)cc1OC was tested. Which “hERG current change (%, negative = inhibition) at 10uM” value did it give?
Answer: -26.7%

Question: For Cc1ccc(C(=O)N/C(=C\c2ccc3c(c2)OCO3)C(=O)Nc2ccc(C(=O)O)cc2)cc1, which “hERG current change (%, negative = inhibition) at 10uM” value is on record?
Answer: 17.9%

Question: Which “hERG current change (%, negative = inhibition) at 10uM” value does the source give for COc1ccc(NC(=O)c2cc3ccc(O)cc3o/c2=N\O)cc1 here?
Answer: 2.99%

Question: O=C(/C=C/c1cccc([N+](=O)[O-])c1)NCc1ccco1 was tested. Which “hERG current change (%, negative = inhibition) at 10uM” value did it give?
Answer: -33%

Question: Cl.O=C(O)c1ccc(CNCc2ccccc2F)cc1 was tested. Which “hERG current change (%, negative = inhibition) at 10uM” value did it give?
Answer: 5.98%

Question: COc1cccc(C(=O)N2CCN(Cc3cc(Br)ccc3OC)CC2)c1.O=C(O)C(=O)O was tested. Which “hERG current change (%, negative = inhibition) at 10uM” value did it give?
Answer: -51.8%

Question: How did the “hERG current change (%, negative = inhibition) at 10uM” value turn out when COc1ccc(CC(=O)Nc2ccc(-c3ccc4nnc(C)n4n3)cc2)cc1OC was run?
Answer: 2.72%

Question: CC(C)C[C@@H](CO)N(Cc1ccccc1)S(=O)(=O)N(Cc1ccccc1)[C@@H](CO)CC(C)C was tested. Which “hERG current change (%, negative = inhibition) at 10uM” value did it give?
Answer: 7.47%

Question: O=C(Nc1ccc(F)c(F)c1)c1ccc(-n2cncn2)c([N+](=O)[O-])c1 was tested. Which “hERG current change (%, negative = inhibition) at 10uM” value did it give?
Answer: -35.7%

Question: For O=C(Nc1ccc([N+](=O)[O-])cn1)c1cc(-c2cccc(Cl)c2)nc2ccccc12, which “hERG current change (%, negative = inhibition) at 10uM” value is on record?
Answer: -8.44%

Question: For O=C(NC(Cc1c[nH]c2ccccc12)C(=O)O)/C(=C\c1ccc2c(c1)OCO2)NC(=O)c1ccccc1 (stereo not shown), which “hERG current change (%, negative = inhibition) at 10uM” value is on record?
Answer: -7.13%

Question: Which “hERG current change (%, negative = inhibition) at 10uM” value does the source give for CCN1CCCC1CNCc1ccccc1OCc1ccc(F)cc1.Cl (stereo not shown) here?
Answer: -65%

Question: How did the “hERG current change (%, negative = inhibition) at 10uM” value turn out when COc1cc(CN2CCCC(CO)(Cc3ccccc3C)C2)cc2c1OCO2 (stereo not shown) was run?
Answer: -27.9%

Question: For O=C(c1ccc(NC2=NC3CS(=O)(=O)CC3S2)cc1)N1CCN(c2ccccc2)CC1 (stereo not shown), which “hERG current change (%, negative = inhibition) at 10uM” value is on record?
Answer: 20.7%

Question: O=C(CCc1nnc(CCCCc2ccccc2)o1)NCCN1CCCCC1=O was tested. Which “hERG current change (%, negative = inhibition) at 10uM” value did it give?
Answer: 18.2%

Question: Which “hERG current change (%, negative = inhibition) at 10uM” value does the source give for O=C(C[n+]1ccc2c(c1)nnn2-c1ccccc1)c1ccc(Cl)cc1.[Br-] here?
Answer: -69%

Question: For COc1ccc(-c2cc(C(=O)N/N=C(\C)c3cccnc3)c3ccccc3n2)cc1, which “hERG current change (%, negative = inhibition) at 10uM” value is on record?
Answer: 8.87%

Question: For Cc1cc(NC(=O)C2CCCN(S(=O)(=O)c3c(C)noc3C)C2)n[nH]1 (stereo not shown), which “hERG current change (%, negative = inhibition) at 10uM” value is on record?
Answer: -16.1%

Question: C=CCn1c(SCC(=O)Nc2cc(C)on2)nc2sc(CC)cc2c1=O was tested. Which “hERG current change (%, negative = inhibition) at 10uM” value did it give?
Answer: 1.3%

Question: Which “hERG current change (%, negative = inhibition) at 10uM” value does the source give for CCOC(=O)C1CCN(Cc2cn(C)nc2-c2ccc(Oc3ccccc3)cc2)CC1 here?
Answer: -44.9%

Question: With CCCOc1ccc2oc(=O)c3c(c2c1)CCCN3C(=O)CN1CCc2ccccc2C1 as the compound, how does the “hERG current change (%, negative = inhibition) at 10uM” value read?
Answer: -24.1%

Question: With Cc1ccc(NC(=O)c2sc(N)nc2-c2ccc([N+](=O)[O-])cc2)cc1C as the compound, how does the “hERG current change (%, negative = inhibition) at 10uM” value read?
Answer: 8.18%

Question: Cc1ccc(C(=O)N/C(=C\c2sccc2C)C(=O)NCc2ccncc2)cc1 was tested. Which “hERG current change (%, negative = inhibition) at 10uM” value did it give?
Answer: -30.5%

Question: CC(C)CCN1C(Nc2ccccc2)=NC[C@@H]1C was tested. Which “hERG current change (%, negative = inhibition) at 10uM” value did it give?
Answer: -9.63%

Question: With Cc1cc(=O)n2nc(N3CCCC(C(=O)NCc4cccc(Br)c4)C3)sc2n1 (stereo not shown) as the compound, how does the “hERG current change (%, negative = inhibition) at 10uM” value read?
Answer: -30.2%

Question: CSCCC(NC(=O)COc1ccccc1)C(=O)Nc1ccc(C)cc1 (stereo not shown) was tested. Which “hERG current change (%, negative = inhibition) at 10uM” value did it give?
Answer: -3.07%

Question: CCN(CC)CCCNC(=O)c1[nH]c(C)c(C(=O)NC2CCCCC2)c1C was tested. Which “hERG current change (%, negative = inhibition) at 10uM” value did it give?
Answer: 12.9%

Question: With O=C(CN(Cc1ccc(Cl)cc1)C(=O)CN1C(=O)COc2ccccc21)NC1CCCC1 as the compound, how does the “hERG current change (%, negative = inhibition) at 10uM” value read?
Answer: 15%

Question: With COc1ccc(S(N)(=O)=O)cc1C(=O)NCCCN1CCN(c2ccccc2OC)CC1.CS(=O)(=O)O as the compound, how does the “hERG current change (%, negative = inhibition) at 10uM” value read?
Answer: 2.27%

Question: CCOc1ccc(/C=N/NC(=O)CN2CCSCC2)cc1 was tested. Which “hERG current change (%, negative = inhibition) at 10uM” value did it give?
Answer: 1.7%

Question: Which “hERG current change (%, negative = inhibition) at 10uM” value does the source give for Cl.O=C1CC(=C(c2ccccc2)c2ccccc2)C(=O)N1CCCCN1CCN(c2cccc(Cl)c2)CC1 here?
Answer: -46%

Question: For COc1cccc(N2CCN(C(=O)CC(NC(=O)c3ccccc3)c3ccccc3)CC2)c1 (stereo not shown), which “hERG current change (%, negative = inhibition) at 10uM” value is on record?
Answer: -65%

Question: With CCC(C)NCCCOc1ccc([N+](=O)[O-])cc1.O=C(O)C(=O)O (stereo not shown) as the compound, how does the “hERG current change (%, negative = inhibition) at 10uM” value read?
Answer: -74.7%

Question: Which “hERG current change (%, negative = inhibition) at 10uM” value does the source give for CC(=O)N(CCCN(C)C)c1nc2ccc(C)cc2s1.Cl here?
Answer: -7.07%

Question: Which “hERG current change (%, negative = inhibition) at 10uM” value does the source give for CC(C(=O)Nc1nccs1)N1C(=O)c2ccccc2S1(=O)=O (stereo not shown) here?
Answer: 11.5%

Question: With CCCn1cc(C(=O)OCC)c(=O)c2cc(F)c(F)cc21 as the compound, how does the “hERG current change (%, negative = inhibition) at 10uM” value read?
Answer: 2.11%

Question: Which “hERG current change (%, negative = inhibition) at 10uM” value does the source give for Oc1ccccc1N1CCN(c2nc(-c3cccs3)nc3ccccc23)CC1 here?
Answer: 5.52%

Question: For CS(=O)(=O)N1CCN(c2ccccc2NC(=O)c2ccc(Br)o2)CC1, which “hERG current change (%, negative = inhibition) at 10uM” value is on record?
Answer: -36.3%

Question: How did the “hERG current change (%, negative = inhibition) at 10uM” value turn out when O=C(Cn1[nH]c(=O)c2ccccc2c1=O)OCC(=O)c1ccccc1Cl was run?
Answer: -0.463%

Question: With CC1CC(C(F)(F)F)n2ncc(C(=O)O)c2N1 (stereo not shown) as the compound, how does the “hERG current change (%, negative = inhibition) at 10uM” value read?
Answer: 11.5%

Question: With O=C1c2ccc(Oc3ccc([N+](=O)[O-])cc3)cc2C(=O)N1CCO as the compound, how does the “hERG current change (%, negative = inhibition) at 10uM” value read?
Answer: -52.8%

Question: Which “hERG current change (%, negative = inhibition) at 10uM” value does the source give for Cc1ccc(NC(=O)CNCc2ccccc2)c(Br)c1 here?
Answer: 0.831%

Question: With COc1ccccc1N1CCN(CCCCCCOc2ccc(F)cc2)CC1 as the compound, how does the “hERG current change (%, negative = inhibition) at 10uM” value read?
Answer: -67.2%

Question: With CCn1cnc2cc(NCc3nc4ccccc4n3Cc3ccccc3)ccc21 as the compound, how does the “hERG current change (%, negative = inhibition) at 10uM” value read?
Answer: -65.6%

Question: For Clc1ccc2c(c1)C(c1ccccc1Cl)=NCc1nncn1-2, which “hERG current change (%, negative = inhibition) at 10uM” value is on record?
Answer: -4.37%

Question: With O=S(=O)(NCC(c1cccnc1)N1CCOCC1)c1ccc(Cl)cc1 (stereo not shown) as the compound, how does the “hERG current change (%, negative = inhibition) at 10uM” value read?
Answer: 4.89%

Question: Which “hERG current change (%, negative = inhibition) at 10uM” value does the source give for O=C(Nc1ccccc1)c1ccc(NCCN2C(=O)CCC2=O)c([N+](=O)[O-])c1 here?
Answer: 10.9%

Question: For CCOC(=O)c1nnn2c1nc(N1CCOCC1)c1ccccc12, which “hERG current change (%, negative = inhibition) at 10uM” value is on record?
Answer: -20.4%

Question: Br.COc1cccc(CNCC2CCCO2)c1 (stereo not shown) was tested. Which “hERG current change (%, negative = inhibition) at 10uM” value did it give?
Answer: 13.9%
